These results are taken from ChEMBL document CHEMBL3988442, “University of Dundee, Small-Polar-MMV Screening Library” (2021).

Holding throughout (parameters): scale not given: direction of the effect not stated beside the values
Assay [1] addresses Protein translocase subunit SecA (Escherichia coli (strain K12)) (UniProt P10408). The assay can be described thus: Assay to Identify E. coli SecA ATPase Inhibitors. In kind it is functional. The settings on record: 30 µM.
Assay [2] addresses T1, Ubiquitin-activating enzyme e1, putative (Leishmania donovani (strain BPK282A1)) (UniProt E9BSI1).
T1 sequence (whole entry): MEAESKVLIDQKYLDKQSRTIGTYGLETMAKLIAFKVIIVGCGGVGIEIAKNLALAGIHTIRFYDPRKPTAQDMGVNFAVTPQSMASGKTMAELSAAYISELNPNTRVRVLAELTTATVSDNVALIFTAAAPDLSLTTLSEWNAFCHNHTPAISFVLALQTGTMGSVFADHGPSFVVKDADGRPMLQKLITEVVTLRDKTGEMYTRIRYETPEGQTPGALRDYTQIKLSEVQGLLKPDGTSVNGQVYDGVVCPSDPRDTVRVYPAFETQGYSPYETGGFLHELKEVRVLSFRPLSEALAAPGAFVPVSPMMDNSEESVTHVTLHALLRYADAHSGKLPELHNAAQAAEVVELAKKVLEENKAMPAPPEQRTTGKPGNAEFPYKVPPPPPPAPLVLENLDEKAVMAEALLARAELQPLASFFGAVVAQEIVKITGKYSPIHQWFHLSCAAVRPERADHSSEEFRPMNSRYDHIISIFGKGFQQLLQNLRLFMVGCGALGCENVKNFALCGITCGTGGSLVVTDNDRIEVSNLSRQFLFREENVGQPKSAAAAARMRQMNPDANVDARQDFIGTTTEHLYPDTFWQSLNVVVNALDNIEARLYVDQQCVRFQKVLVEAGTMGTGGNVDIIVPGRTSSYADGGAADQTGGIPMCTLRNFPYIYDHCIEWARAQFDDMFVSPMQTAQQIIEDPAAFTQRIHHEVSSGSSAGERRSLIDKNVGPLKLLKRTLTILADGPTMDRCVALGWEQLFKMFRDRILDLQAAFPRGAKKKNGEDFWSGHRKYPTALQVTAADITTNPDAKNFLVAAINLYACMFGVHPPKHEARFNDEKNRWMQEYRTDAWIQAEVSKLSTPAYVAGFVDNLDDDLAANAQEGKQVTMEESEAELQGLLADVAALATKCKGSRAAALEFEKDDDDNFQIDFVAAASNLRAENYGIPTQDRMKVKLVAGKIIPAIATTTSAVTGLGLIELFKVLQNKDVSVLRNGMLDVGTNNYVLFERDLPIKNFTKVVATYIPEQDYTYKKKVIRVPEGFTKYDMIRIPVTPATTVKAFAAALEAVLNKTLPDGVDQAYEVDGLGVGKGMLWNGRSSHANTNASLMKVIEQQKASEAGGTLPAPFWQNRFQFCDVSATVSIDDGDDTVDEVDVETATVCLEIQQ
The assay can be described thus: Leishmania donovani Ubiquitin Activating Enzyme (LdE1). The settings on record: 30 µM. In kind it is functional.

Assay [3] has as its target AMP-activated protein kinase, AMPK (Homo sapiens) (UniProt P54646+O43741+P54619+Q9UGJ0+Q9Y478+Q13131+Q9UGI9). The assay can be described thus: AMP-dependent Kinase enzyme assay. An in vitro enzyme assay that detects ADP turnover that is directly proportional to AMPK activity. This uses naive AMPK that is activated during the assay with MK-8722. In kind it is functional. The settings on record: 30 µM.

The target in assay [4] is Sialic acid-binding Ig-like lectin 9 (Homo sapiens) (UniProt Q9Y336). As to the kind of experiment: Hs-Siglec9 ALPHAscreen SOP 20170721. The settings on record: 10 µM.
Sialic acid-binding Ig-like lectin 9 (Homo sapiens), sequence (Q9Y336 whole entry): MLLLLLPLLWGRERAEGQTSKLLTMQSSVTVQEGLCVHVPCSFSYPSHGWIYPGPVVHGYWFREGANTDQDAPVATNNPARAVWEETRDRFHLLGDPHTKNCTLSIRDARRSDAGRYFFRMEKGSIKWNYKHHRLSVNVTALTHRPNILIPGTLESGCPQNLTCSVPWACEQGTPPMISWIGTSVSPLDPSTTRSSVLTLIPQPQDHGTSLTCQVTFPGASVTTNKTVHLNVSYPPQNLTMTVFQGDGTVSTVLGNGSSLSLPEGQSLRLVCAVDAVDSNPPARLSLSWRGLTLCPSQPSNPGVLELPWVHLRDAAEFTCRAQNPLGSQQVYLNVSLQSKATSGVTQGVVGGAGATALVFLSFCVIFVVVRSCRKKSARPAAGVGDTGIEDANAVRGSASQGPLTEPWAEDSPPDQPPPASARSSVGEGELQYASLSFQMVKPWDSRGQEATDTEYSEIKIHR
Another assay deals with Trypanosoma cruzi. The assay can be described thus: Trypanosoma cruzi phosphomannomutase and mannose-1-phosphate guanylyltransferase assay. In kind it is functional. Particulars: 10 µM.
Assay [5] has as its target T2, Arginase-2, mitochondrial (Homo sapiens) (UniProt P78540).
T2 sequence (whole entry): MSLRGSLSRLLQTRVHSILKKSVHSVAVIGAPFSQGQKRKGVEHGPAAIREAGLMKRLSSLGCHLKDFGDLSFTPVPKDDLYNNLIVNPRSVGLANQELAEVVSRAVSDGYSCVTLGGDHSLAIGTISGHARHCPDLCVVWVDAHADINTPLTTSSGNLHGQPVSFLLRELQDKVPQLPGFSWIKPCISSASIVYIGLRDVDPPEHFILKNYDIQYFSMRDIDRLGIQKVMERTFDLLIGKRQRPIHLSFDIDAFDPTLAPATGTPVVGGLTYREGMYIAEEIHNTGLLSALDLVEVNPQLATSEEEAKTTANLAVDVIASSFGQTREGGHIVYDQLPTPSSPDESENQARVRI
The assay can be described thus: in vitro enzyme assay to detect the production of urea directly proportional to the activity of Arginase II. Also: in the data most compounds retested in dose-response had high values. In kind it is functional. Particulars: 33.3 µM.

The target in assay [6] is T3, Proteasome subunit beta (Trypanosoma cruzi) (UniProt O96673).
T3 sequence (whole entry): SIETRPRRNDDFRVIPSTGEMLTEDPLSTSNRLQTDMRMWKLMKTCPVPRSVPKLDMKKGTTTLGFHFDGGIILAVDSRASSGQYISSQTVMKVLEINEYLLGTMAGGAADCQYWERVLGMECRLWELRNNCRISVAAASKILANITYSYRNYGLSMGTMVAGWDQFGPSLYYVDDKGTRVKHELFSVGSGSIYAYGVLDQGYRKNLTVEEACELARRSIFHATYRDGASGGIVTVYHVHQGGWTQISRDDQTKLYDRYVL
The assay can be described thus: Trypanosoma cruzi proteasome chymotrypsin-like activity (TcProtChymo) assay. Also: in the data most compounds retested in dose-response had high values. The settings on record: 9.37 µM. In kind it is functional.

The next assay is filed under the species Homo sapiens. The assay can be described thus: To identify inhibition of the IFN signalling (Jak-Stat) pathway via expression of an eGFP reporter gene under the control of an IFN-stimulated response element (ISRE) containing MxA promoter. In kind it is functional. The settings on record: 30 µM. (Reporter assays use an easily measured gene product as a stand-in for the process of interest.)

The target of assay [7] is T4, Tyrosyl-tRNA synthetase, putative (Trypanosoma cruzi (strain CL Brener)) (UniProt Q4DSP6).
T4 sequence (whole entry): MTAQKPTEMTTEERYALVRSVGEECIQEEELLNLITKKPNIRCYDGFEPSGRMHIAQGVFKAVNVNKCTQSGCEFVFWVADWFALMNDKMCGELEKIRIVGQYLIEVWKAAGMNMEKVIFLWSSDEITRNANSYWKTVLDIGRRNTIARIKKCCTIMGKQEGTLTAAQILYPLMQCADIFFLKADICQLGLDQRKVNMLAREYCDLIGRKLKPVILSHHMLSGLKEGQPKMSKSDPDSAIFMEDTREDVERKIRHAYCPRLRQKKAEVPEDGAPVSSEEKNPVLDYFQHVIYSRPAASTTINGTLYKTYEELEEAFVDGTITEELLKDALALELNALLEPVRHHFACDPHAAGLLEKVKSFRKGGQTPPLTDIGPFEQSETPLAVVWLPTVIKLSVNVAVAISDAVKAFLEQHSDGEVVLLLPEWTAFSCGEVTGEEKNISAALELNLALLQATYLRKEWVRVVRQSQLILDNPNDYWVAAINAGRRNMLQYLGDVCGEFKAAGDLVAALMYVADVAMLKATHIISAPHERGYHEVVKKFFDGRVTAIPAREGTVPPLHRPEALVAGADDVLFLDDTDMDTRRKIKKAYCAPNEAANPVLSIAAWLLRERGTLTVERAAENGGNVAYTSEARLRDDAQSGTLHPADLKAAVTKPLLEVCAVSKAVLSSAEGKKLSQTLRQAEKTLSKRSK
As to the kind of experiment: Trypanosoma cruzi tyrosyl tRNA synthetase (TcYRS) _High Tyrosine SOP. Also: in the data most compounds retested in dose-response had high values. Format: functional. The settings on record: 30 µM.

Assay [8] addresses T4, Tyrosyl-tRNA synthetase, putative (Trypanosoma cruzi (strain CL Brener)). As to the kind of experiment: Trypanosoma cruzi tyrosyl tRNA synthetase (TcYRS) SOP. Particulars: 30 µM. Format: functional.
For assay [9], the target named is Chromo domain-containing protein 1 (Saccharomyces cerevisiae (strain ATCC 204508 / S288c) (Baker's yeast)) (UniProt P32657). As to the kind of experiment: ScCHD-1 Enzyme Inhibition Assay. Also: in the data most compounds retested in dose-response had high values. Format: functional. The settings on record: 30 µM.
Chromo domain-containing protein 1 (Saccharomyces cerevisiae (strain ATCC 204508 / S288c) (Baker's yeast)), sequence (P32657 whole entry, the tested form may be a part): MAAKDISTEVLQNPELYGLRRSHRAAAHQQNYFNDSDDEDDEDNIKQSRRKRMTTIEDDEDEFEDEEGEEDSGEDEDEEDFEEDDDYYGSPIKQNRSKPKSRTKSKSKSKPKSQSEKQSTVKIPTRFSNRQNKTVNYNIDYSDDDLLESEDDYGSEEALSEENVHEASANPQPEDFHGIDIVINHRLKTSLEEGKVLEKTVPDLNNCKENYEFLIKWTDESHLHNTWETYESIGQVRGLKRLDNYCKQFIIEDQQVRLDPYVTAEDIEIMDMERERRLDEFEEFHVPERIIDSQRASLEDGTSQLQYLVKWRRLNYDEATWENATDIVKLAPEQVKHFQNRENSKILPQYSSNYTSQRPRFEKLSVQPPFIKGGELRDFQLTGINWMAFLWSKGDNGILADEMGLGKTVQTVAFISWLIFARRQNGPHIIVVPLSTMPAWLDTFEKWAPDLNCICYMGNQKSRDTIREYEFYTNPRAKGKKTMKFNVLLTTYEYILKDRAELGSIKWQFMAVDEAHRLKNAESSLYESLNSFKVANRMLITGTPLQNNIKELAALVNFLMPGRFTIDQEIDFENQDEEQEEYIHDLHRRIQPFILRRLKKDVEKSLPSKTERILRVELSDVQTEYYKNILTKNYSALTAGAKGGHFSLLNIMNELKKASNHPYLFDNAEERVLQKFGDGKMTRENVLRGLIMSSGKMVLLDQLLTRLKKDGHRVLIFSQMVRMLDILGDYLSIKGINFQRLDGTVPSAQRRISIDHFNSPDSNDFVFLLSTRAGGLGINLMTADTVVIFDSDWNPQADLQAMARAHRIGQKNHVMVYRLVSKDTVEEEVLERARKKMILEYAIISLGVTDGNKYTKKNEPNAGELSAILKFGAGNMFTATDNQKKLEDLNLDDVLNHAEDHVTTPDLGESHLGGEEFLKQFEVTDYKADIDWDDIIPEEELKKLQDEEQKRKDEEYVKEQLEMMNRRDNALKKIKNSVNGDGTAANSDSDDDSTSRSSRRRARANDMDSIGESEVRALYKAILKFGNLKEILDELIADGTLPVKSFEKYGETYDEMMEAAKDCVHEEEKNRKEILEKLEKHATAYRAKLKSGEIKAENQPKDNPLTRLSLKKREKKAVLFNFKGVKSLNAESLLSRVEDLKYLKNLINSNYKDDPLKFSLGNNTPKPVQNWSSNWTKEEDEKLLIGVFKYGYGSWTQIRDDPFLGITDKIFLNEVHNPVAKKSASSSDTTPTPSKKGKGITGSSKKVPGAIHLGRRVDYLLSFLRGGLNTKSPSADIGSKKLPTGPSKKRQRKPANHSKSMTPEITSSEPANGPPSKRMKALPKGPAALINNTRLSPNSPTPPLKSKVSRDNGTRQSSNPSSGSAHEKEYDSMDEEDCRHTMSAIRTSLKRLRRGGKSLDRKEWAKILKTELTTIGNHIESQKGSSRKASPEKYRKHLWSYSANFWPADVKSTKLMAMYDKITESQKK

The structures appear in SMILES notation. For some of these results: Potency and affinity values are given separately.

Protein translocase subunit SecA (Escherichia coli (strain K12)), sequence (P10408 whole entry): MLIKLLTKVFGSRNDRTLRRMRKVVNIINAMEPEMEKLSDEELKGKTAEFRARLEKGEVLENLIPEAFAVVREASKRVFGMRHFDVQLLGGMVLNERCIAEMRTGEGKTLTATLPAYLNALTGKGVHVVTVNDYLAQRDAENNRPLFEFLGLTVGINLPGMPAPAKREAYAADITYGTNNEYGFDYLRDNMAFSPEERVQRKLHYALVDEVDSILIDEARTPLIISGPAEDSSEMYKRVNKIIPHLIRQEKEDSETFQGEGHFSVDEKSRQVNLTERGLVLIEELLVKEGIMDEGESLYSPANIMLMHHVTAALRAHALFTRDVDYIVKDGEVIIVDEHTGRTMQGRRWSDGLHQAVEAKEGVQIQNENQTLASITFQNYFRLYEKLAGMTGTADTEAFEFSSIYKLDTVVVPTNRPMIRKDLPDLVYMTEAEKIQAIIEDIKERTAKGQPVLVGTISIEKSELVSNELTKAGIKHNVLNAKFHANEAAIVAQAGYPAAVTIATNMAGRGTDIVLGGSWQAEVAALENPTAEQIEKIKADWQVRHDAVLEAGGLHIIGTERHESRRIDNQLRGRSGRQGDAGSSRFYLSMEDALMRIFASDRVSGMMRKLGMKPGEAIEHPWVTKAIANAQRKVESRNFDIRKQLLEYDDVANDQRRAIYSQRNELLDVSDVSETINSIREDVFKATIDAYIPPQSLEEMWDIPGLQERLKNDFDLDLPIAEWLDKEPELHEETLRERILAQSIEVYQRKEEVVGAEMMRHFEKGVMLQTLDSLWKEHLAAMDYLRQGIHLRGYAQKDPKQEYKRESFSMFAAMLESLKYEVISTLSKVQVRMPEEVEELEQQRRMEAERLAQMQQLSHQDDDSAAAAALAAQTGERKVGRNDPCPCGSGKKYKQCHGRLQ

With `Cc1nc(N2CCCCC2)ncc1C(=O)N1CC(C)(C)[C@@](C)(O)C1`, the Percent Effect in [1] is -4.9%; in [2] it was 0%; in assay [3] it was -4.56%; in assay [4], 7.93%; in the assay with Trypanosoma cruzi it was -2.05%; in assay [5], 4.22%. The Percent Effect in assay [6] was -6.09%; in the assay filed under Homo sapiens, 7.42%; in assay [7], 8.6%; in assay [8] it was 6.17%; in assay [9] it was -1.76%.
Regarding `O=C(c1cccn1Cc1cccs1)N1CCN(C(=O)C2CC2)CC1`, the Percent Effect in assay [1] is -6.16%; in assay [2], 13%; in assay [3], 1.66%; in assay [4], 2.72%; with Trypanosoma cruzi it was 1.5%; in assay [5], -0.712%. The Percent Effect in assay [6] amounted to 0.845%; in the assay listed under Homo sapiens it was 9.85%; in [7] it was 8.74%; in [8] it was 21.9%; in assay [9], 1.63%.
Take `CSCc1cccc(S(=O)(=O)NCCCn2ccnc2)c1`: the Percent Effect in assay [1] is -5.68%; in assay [2], -23.4%; in [3], -1.48%; in assay [4], 6.2%; with Trypanosoma cruzi it was 1.67%; in [5], -6.9%. Also, the Percent Effect in assay [6] is 2.16%; in the assay filed under Homo sapiens, 2.79%; in [7], 7.53%; in assay [8], 21%; in assay [9], -1.53%.
Take `COCCNC(=O)Cn1nc(C(C)C)c2cnn(C(C)(C)C)c2c1=O`: the Percent Effect in assay [1] was -2.65%; in assay [2], 5.48%; in [3], -1.93%; in assay [4], 5.56%; in the assay with Trypanosoma cruzi, 3.72%; in [5], -1.36%. The Percent Effect is 17.6% in assay [6]; 15.1% in the assay filed under Homo sapiens; 8.6% in [7]; 15% in assay [8]; -6.24% in assay [9].
Take `NC(=O)c1ccc2c(c1)nc1n2CCN(Cc2ccccc2)C1`: the Percent Effect is -6.79% in [1]; 15.8% in assay [2]; 5.45% in assay [3]; 5.68% in [4]; 3.8% in the assay with Trypanosoma cruzi; -20.1% in assay [5]. Further, the Percent Effect in assay [6] was found to be 12%; in the assay listed under Homo sapiens it was 5.05%; in assay [7], 4.25%; in [8], 10.4%; in [9], 6.79%.
Turning to `Cc1n[nH]c(C)c1C1CCCN1C(=O)NCCSC(C)(C)C` (stereo unspecified), the Percent Effect in [1] is -2.09%; in assay [2] it was 0%; in assay [3], 3.06%; in assay [4] it was -3.83%; with Trypanosoma cruzi, -1.37%; in [5], -0.909%. Also, the Percent Effect was 0.887% in assay [6]; 4.14% in the assay listed under Homo sapiens; 3.23% in [7]; -2.5% in [8]; -1.95% in [9].
For `CC(CN1CCOCC1)NC(=O)NCc1ccc(Cl)s1` (stereo unspecified), the Percent Effect in assay [1] was 0.411%; in [2], 10.5%; in [3], 7.25%; in assay [4] it was 0.82%; with Trypanosoma cruzi it was -2.63%; in [5] it was -2.37%. Moreover, the Percent Effect was 15.8% in assay [6]; 5.71% in the assay filed under Homo sapiens; 8.51% in assay [7]; 20.8% in [8]; -3.24% in [9].
As for `Cc1nn(C)c(Cl)c1C(=O)NCC(c1ccsc1)N(C)C` (stereo unspecified), the Percent Effect in assay [1] was -3.36%; in assay [2], 17.7%; in assay [3] it was -4.46%; in assay [4] it was -7.25%; in the assay on Trypanosoma cruzi, 7.65%; in [5] it was 1.14%. In addition, the Percent Effect is 4.18% in assay [6]; -12.9% in the assay listed under Homo sapiens; 5.42% in assay [7]; 16.5% in assay [8]; -6.9% in assay [9].
For `COCc1cncc2c1CCN(C(=O)c1ccc(C)o1)C2`, the Percent Effect was -3.33% in assay [1]; 10.7% in assay [2]; 1.34% in [3]; -0.678% in assay [4]; -4.63% in the assay on Trypanosoma cruzi; -60% in assay [5]. The Percent Effect in assay [6] was 6.33%; in the assay filed under Homo sapiens it was -0.987%; in assay [7], 4.17%; in assay [8] it was 5%; in [9], -6.41%.
For the compound `Cc1cc(C)n(C2CN(CC(=O)NCC(C)(C)N3CCOCC3)C2)n1`, the Percent Effect in assay [1] is -1.83%; in assay [2], 8.86%; in assay [3], 2.81%; in assay [4] it was 2.3%; with Trypanosoma cruzi, -1.13%; in [5], -0.645%. In addition, the Percent Effect in [6] is 8.92%; in the assay filed under Homo sapiens it was 20.1%; in assay [7], 5.21%; in [8], 15.2%; in assay [9], -7.96%.
Turning to `Cc1cccc(C(=O)NCc2ccc(N3CCCCC3)nc2)n1`, the Percent Effect in [1] is -0.795%; in assay [2], 13.9%; in assay [3] it was 3.85%; in [4], 4.23%; with Trypanosoma cruzi, -2.97%; in [5], -1.5%. Also, the Percent Effect in [6] is 11.8%; in the assay filed under Homo sapiens, 24.3%; in [7], 8.33%; in assay [8], 15.2%; in assay [9] it was -1.41%.
